# PubChem BioAssay
# The source made the active and inactive calls.
# Columns and labels:
# [1] = small molecules captured by biotinylated probe aFSTL3 – biochemical, small-molecule microarray, fluorescence 635/667, stem cell growth factor project, primary screen (AID 1064); conditions: higher = more signal;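 also: measures binding of the biotinylated anti-FSTL3 antibody to printed compounds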
# [2] = binders from COS7 lysate, DM2A8 probe, primary screen, torsin A project, cell lysate, small-molecule microarray, fluorescence 635/667 (AID 1065); conditions: higher = more signal, COS7 lysate expressing mutant human TOR1A
# [3] = small molecules captured by biotinylated probe aFGF2 – biochemical, small-molecule microarray, fluorescence 635/667, stem cell growth factor project, primary screen (AID 1067); conditions: higher = more signal;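 also: measures binding of biotinylated aFGF2 protein to printed compounds on slides; z-score merges feature fluorescence and signal-to-noise across triplicate slides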
# [4] = small molecules captured by biotinylated probe aFGF10 – biochemical, small-molecule microarray, fluorescence 635/667, stem cell growth factor project, primary screen (AID 1071); conditions: higher = more signal;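 also: score merges 667 nm spot intensity and signal to noise from triplicate slides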
# [5] = biological target: Neurogenic locus notch homolog protein 2 (Homo sapiens) (UniProt Q04721); test: small molecules binding Notch2 protein – biochemical, small-molecule microarray, 635 nm fluorescence, stem cell growth factors, primary screen (AID 1073); conditions: higher = more signal
# [6] = biological target: Pro-neuregulin-1, membrane-bound isoform (Homo sapiens) (UniProt Q02297); test: small molecules binding neuregulin-1 protein – biochemical, small-molecule microarray, fluorescence 635/667, psychiatric disease protein project, primary screen (AID 1075); conditions: NRG1 binding, 635 nm fluorescence, higher = more signal;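 also: score combines 667 nm spot fluorescence with signal to noise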
# [7] = tested on: Neuregulin-1 EGF-like domain; test: small molecules binding NRG1 EGF domain – biochemical, small-molecule microarray, 635 nm fluorescence, primary screen (AID 1081); conditions: higher = more signal;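 also: binding of the protein to compounds printed on small-molecule microarray slides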
# [8] = FRG1 expression reporter modulators in myotubes – cell-based, C2C12 myotubes, firefly/Renilla luciferase, luminescence, FRG1 inhibition for FSHD, primary screen (AID 1084); conditions: FRG1 promoter luciferase, higher = more signal, called active from +8 up or from −8 down
# [9] = small molecules captured by biotinylated probe aFST – biochemical, small-molecule microarray, fluorescence 635/667, stem cell growth factor project, primary screen (AID 1086); conditions: higher = more signal;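 also: score merges 667 nm fluorescence with signal-to-noise of each printed compound spot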
# [10] = binders of probe aHhip on microarray, primary screen, stem cell growth factor project, biochemical, small-molecule microarray, fluorescence 635/667 (AID 1087); conditions: higher = more signal;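 also: score merges spot fluorescence at 667nm with spot signal to noise ratio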
# [11] = tested on: PRMT1 (protein arginine N-methyltransferase 1); test: small molecules binding arginine methyltransferase PRMT1 – biochemical, small-molecule microarray, 635 nm fluorescence, primary screen (AID 1088); conditions: higher = more signal;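 also: binding of Prmt1 protein to compounds spotted on small-molecule microarray slides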
# [12] = growth effects on S. cerevisiae YJM789 – YJM789 clinical isolate, OD600, 24 h, basal, primary screen (AID 1089); conditions: higher = more signal, called active from +8 up or from −8 down;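 also: growth of clinical yeast isolate S. cerevisiae YJM 789 seeded 1000 cells per well; test concentration not given here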
# [13] = S. pombe growth modifiers, basal conditions – strain 972, OD600, 24 h, no modulator, primary screen (AID 1090);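 also: basal condition with compound alone and no growth modifier present; test concentration not given here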; conditions: S. pombe 972 growth, higher = more signal, called active from +8 up or from −8 down
# [14] = budding yeast growth modifiers under rapamycin – strain BY4716, OD600, 96 h, primary screen (AID 1091); also: test concentration not given here; conditions: S. cerevisiae BY4716 + rapamycin, higher = more signal, called active from +8 up or from −8 down
# [15] = biological target: Torsin-1A-interacting protein 2 (Homo sapiens) (UniProt Q8NFQ8); test: small molecules binding lysate-expressed LULL1 – cell lysate, human LULL1 lysate, 635/667 nm fluorescence, primary screen (AID 1092); conditions: small-molecule microarray, hLULL1 lysate binding, 635 nm fluorescence; higher = more signal;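 also: probe is lysate of COS7 cells overexpressing human LULL1; score merges per-feature 667 nm fluorescence with signal-to-noise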
# [16] = optical density change of DRC41 E. coli – strain DRC41, OD650, 24 h, E. coli filamentation project, primary screen (AID 1093);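 also: MC1000 strain lacking acrAB efflux and sulA so SOS filamentation is blocked; test concentration not given here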; conditions: E. coli DRC41 growth, higher = more signal, called active from +8 up or from −8 down
# [17] = probe aLefty2 binding to arrayed compounds – biochemical, biotinylated probe, 635/667 nm fluorescence, primary screen (AID 1094); conditions: small-molecule microarray, higher = more signal;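 also: score merges spot fluorescence near 667 nm with spot signal-to-noise ratio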
# [18] = tested on: Noggin (protein binding on small-molecule microarray); test: small molecules binding Noggin protein – biochemical, 635/667 nm fluorescence, primary screen (AID 1095); conditions: 635 nm fluorescence, higher = more signal;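 also: score merges 667 nm feature fluorescence with signal to noise over triplicate slides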
# [19] = biological target: Neurogenic locus notch homolog protein 3 (Homo sapiens) (UniProt Q9UM47); test: small molecules binding NOTCH3 protein – biochemical, 635/667 nm fluorescence, primary screen (AID 1096); conditions: small-molecule microarray, 635 nm fluorescence, higher = more signal
# [20] = probe aEGFR binding to arrayed compounds – biochemical, biotinylated probe, 635/667 nm fluorescence, primary screen (AID 1097); conditions: small-molecule microarray, higher = more signal;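 also: probe is a biotinylated anti-EGFR antibody binding compounds printed on slides; score combines fluorescence near 667 nm and signal to noise of each spot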
# Sequence of Pro-neuregulin-1, membrane-bound isoform (Homo sapiens) (Q02297 whole entry, looked up, the tested form may be a part, canonical isoform): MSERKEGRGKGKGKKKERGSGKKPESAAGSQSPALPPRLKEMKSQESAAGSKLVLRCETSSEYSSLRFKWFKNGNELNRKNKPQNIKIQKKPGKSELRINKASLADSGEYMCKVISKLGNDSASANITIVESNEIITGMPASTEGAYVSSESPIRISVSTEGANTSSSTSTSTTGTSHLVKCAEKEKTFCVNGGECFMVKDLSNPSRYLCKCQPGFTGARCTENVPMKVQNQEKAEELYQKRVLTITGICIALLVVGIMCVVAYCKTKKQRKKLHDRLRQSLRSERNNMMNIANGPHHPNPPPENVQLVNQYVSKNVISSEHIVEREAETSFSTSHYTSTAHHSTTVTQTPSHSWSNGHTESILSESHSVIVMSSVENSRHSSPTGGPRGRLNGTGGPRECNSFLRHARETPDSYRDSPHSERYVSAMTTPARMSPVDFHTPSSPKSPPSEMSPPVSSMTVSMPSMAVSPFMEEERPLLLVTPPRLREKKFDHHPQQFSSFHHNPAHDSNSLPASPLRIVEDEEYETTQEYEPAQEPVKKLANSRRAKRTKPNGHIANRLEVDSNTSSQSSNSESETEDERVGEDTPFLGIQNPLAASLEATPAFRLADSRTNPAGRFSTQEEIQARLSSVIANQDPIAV
# Sequence of Neurogenic locus notch homolog protein 3 (Homo sapiens) (Q9UM47 whole entry, looked up): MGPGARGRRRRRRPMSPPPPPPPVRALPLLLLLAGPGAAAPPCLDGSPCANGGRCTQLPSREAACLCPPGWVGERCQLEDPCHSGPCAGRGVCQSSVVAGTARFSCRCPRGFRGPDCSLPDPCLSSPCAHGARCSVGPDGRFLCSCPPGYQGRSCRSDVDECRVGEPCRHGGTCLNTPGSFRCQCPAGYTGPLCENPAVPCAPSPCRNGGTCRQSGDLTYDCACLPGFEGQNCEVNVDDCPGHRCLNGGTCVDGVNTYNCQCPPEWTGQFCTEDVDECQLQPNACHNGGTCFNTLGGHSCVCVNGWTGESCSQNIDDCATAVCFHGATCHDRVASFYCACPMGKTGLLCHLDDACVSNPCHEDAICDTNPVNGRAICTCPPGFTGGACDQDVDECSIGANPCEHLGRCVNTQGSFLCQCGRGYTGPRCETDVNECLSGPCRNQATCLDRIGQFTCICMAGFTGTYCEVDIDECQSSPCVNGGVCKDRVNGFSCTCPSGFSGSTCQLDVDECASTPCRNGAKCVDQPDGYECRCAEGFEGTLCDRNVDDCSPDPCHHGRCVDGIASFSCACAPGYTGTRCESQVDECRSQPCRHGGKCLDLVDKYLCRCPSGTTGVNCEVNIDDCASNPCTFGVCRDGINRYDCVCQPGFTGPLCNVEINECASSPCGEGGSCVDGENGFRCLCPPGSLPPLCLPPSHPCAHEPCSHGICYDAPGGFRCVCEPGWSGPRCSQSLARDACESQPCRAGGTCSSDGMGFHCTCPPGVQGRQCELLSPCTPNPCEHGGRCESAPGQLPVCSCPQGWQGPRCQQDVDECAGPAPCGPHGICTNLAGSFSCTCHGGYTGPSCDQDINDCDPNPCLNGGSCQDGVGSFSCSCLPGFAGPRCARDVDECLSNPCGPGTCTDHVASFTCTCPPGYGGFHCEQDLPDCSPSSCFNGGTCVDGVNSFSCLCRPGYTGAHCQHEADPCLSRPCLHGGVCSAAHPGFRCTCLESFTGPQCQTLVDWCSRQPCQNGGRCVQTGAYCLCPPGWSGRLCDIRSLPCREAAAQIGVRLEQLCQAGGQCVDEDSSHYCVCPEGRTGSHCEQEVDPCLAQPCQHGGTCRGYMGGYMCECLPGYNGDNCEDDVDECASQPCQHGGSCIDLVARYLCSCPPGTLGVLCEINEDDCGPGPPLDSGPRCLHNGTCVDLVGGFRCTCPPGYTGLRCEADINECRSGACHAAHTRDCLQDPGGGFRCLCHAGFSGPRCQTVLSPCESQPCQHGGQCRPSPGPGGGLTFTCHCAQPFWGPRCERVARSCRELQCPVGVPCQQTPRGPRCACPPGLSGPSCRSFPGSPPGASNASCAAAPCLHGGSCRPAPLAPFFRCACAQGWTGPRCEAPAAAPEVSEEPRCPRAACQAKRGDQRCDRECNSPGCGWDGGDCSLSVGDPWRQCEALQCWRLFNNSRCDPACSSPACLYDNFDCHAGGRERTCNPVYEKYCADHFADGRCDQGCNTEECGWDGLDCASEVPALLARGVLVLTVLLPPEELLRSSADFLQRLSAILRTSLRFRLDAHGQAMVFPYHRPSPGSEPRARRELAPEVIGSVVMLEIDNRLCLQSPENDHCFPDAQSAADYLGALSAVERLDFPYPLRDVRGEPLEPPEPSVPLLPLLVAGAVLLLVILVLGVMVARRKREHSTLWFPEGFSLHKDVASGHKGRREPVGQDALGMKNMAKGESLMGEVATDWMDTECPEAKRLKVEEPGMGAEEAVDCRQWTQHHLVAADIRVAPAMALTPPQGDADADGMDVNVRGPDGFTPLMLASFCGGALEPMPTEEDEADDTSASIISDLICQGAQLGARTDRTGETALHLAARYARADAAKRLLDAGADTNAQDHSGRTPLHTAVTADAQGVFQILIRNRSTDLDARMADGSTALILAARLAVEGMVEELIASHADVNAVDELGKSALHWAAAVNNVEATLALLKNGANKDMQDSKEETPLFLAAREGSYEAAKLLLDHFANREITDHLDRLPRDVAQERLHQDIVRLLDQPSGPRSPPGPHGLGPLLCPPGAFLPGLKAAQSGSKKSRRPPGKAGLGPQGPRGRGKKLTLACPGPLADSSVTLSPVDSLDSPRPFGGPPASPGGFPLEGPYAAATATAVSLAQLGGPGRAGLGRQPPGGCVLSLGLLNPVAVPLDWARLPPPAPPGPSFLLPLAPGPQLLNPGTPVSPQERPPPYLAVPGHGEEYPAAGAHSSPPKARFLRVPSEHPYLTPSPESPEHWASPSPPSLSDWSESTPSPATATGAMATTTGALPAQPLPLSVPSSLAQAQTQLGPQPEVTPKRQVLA
# Sequence of Torsin-1A-interacting protein 2 (Homo sapiens) (Q8NFQ8 whole entry, looked up): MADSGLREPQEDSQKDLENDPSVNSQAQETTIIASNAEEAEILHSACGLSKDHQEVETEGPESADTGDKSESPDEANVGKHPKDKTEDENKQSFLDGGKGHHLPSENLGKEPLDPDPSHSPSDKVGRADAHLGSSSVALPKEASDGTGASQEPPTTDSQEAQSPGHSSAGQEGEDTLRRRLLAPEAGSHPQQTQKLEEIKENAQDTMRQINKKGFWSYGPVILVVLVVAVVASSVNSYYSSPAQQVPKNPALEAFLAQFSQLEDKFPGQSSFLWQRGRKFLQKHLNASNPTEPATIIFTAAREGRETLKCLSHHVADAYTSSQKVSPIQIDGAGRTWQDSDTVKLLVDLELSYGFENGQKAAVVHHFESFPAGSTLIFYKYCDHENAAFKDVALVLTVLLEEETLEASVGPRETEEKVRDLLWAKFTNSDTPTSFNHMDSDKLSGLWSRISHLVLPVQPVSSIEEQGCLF
smiles,measurement,setting,value
COC(=O)CC=C[C@@H](C)[C@@H](C=NO[C@H](C)c1cn([C@H](CO)Cc2ccccc2)nn1)NS(=O)(=O)c1ccc(C)cc1,composite z-score,[1],-0.468
same,composite z-score,[2],2.12
same,composite z-score,[3],-0.165
same,composite z-score,[4],-0.147
same,composite z-score,[5],-0.303
same,composite z-score,[6],-0.211
same,composite z-score,[7],0.0224
same,z-score,[8],-0.25 (inactive)
same,composite z-score,[9],0.227
same,composite z-score,[10],-0.251
same,composite z-score,[11],0.915
same,z-score,[12],-0.798 (inactive)
same,z-score,[13],0.359 (inactive)
same,z-score,[14],-0.824 (inactive)
same,composite z-score,[15],0.786
same,z-score,[16],-0.297 (inactive)
same,composite z-score,[17],-0.0407
same,composite z-score,[18],0.857
same,composite z-score,[19],-0.0329
same,composite z-score,[20],0.168
CO[C@H]1COC(=O)[C@H](C)NC(=O)[C@@H](C)COC(=O)[C@H]2CCCN2C(=O)CC=C[C@H]1C,composite z-score,[1],-0.403
same,composite z-score,[2],1.06
same,composite z-score,[3],-0.216
same,composite z-score,[4],0.347
same,composite z-score,[5],0.338
same,composite z-score,[6],-0.499
same,composite z-score,[7],0.175
same,z-score,[8],-0.345 (inactive)
same,composite z-score,[9],-0.0694
same,composite z-score,[10],-0.179
same,composite z-score,[11],1.08
same,z-score,[12],-0.282 (inactive)
same,z-score,[13],-0.658 (inactive)
same,z-score,[14],-0.571 (inactive)
same,composite z-score,[15],-0.412
same,z-score,[16],0.492 (inactive)
same,composite z-score,[17],-0.138
same,composite z-score,[18],0.542
same,composite z-score,[19],0.358
same,composite z-score,[20],-0.0689
Cc1ccc(S(=O)(=O)N[C@H]2COC(=O)CC=C[C@H](C)[C@@H](NS(=O)(=O)c3ccc(C)cc3)COC(=O)CC=C[C@@H]2C)cc1,composite z-score,[1],-0.546
same,composite z-score,[2],0.391
same,composite z-score,[3],0.16
same,composite z-score,[4],0.395
same,composite z-score,[5],0.434
same,composite z-score,[6],-0.107
same,composite z-score,[7],0.0446
same,z-score,[8],1.41 (inactive)
same,composite z-score,[9],-0.118
same,composite z-score,[10],0.166
same,composite z-score,[11],0.405
same,z-score,[12],-0.293 (inactive)
same,z-score,[13],0.518 (inactive)
same,z-score,[14],0.0667 (inactive)
same,composite z-score,[15],0.247
same,z-score,[16],0.0401 (inactive)
same,composite z-score,[17],-0.126
same,composite z-score,[18],0.601
same,composite z-score,[19],0.321
same,composite z-score,[20],-0.068
C=CC[C@@H]1C=C[C@H](ON=C(C)CCC(=O)OC[C@H]2O[C@H](C#Cc3ccccc3)C=C[C@@H]2Oc2ccc(C)cc2)[C@@H](CO)O1,composite z-score,[1],-0.566
same,composite z-score,[2],0.692
same,composite z-score,[3],0.0624
same,composite z-score,[4],0.782
same,composite z-score,[5],1.12
same,composite z-score,[6],0.661
same,composite z-score,[7],0.984
same,z-score,[8],-0.349 (inactive)
same,composite z-score,[9],0.203
same,composite z-score,[10],0.0373
same,composite z-score,[11],1.54
same,z-score,[12],1.28 (inactive)
same,z-score,[13],0.275 (inactive)
same,z-score,[14],1.06 (inactive)
same,composite z-score,[15],2.2
same,z-score,[16],0.943 (inactive)
same,composite z-score,[17],-0.116
same,composite z-score,[18],0.615
same,composite z-score,[19],1.12
same,composite z-score,[20],0.109
CCOC(=O)[C@H](CC(C)C)NC(=O)CCC1CC(OC(=O)NCCc2ccc(F)cc2)CC2(CCCC(COC(=O)NCCc3ccc(Cl)cc3)O2)O1 (stereo not given in full),composite z-score,[1],-0.543
same,composite z-score,[2],1
same,composite z-score,[3],-0.0267
same,composite z-score,[4],0.491
same,composite z-score,[5],0.74
same,composite z-score,[6],0.0742
same,composite z-score,[7],1.06
same,z-score,[8],1.57 (inactive)
same,composite z-score,[9],0.197
same,composite z-score,[10],0.208
same,composite z-score,[11],1.26
same,z-score,[12],-0.623 (inactive)
same,z-score,[13],0.485 (inactive)
same,z-score,[14],-0.518 (inactive)
same,composite z-score,[15],1.97
same,z-score,[16],-0.296 (inactive)
same,composite z-score,[17],-0.0021
same,composite z-score,[18],0.948
same,composite z-score,[19],0.773
same,composite z-score,[20],-0.123
C[C@@H](ON=C1[C@H]2CCn3c(=O)n(-c4ccccc4)c(=O)n3[C@H]2[C@H](O)[C@@H]2O[C@H]12)c1cn([C@@H]2COC[C@H]2O)nn1,composite z-score,[1],-0.648
same,composite z-score,[2],0.653
same,composite z-score,[3],-0.0529
same,composite z-score,[4],0.35
same,composite z-score,[5],0.213
same,composite z-score,[6],0.406
same,composite z-score,[7],0.261
same,z-score,[8],1.15 (inactive)
same,composite z-score,[9],0.236
same,composite z-score,[10],0.0274
same,composite z-score,[11],0.556
same,z-score,[12],-0.638 (inactive)
same,z-score,[13],0.636 (inactive)
same,z-score,[14],0.0921 (inactive)
same,composite z-score,[15],-0.219
same,z-score,[16],0.389 (inactive)
same,composite z-score,[17],-0.152
same,composite z-score,[18],0.57
same,composite z-score,[19],0.72
same,composite z-score,[20],-0.0788
C[C@@H]1CC[C@H]2C(=O)O[C@@H](Cc3ccccc3)CN2[C@H]1c1ccc(Br)cc1,composite z-score,[1],-0.395
same,composite z-score,[2],0.207
same,composite z-score,[3],-0.185
same,composite z-score,[4],-0.112
same,composite z-score,[5],0.526
same,composite z-score,[6],0.649
same,composite z-score,[7],0.408
same,z-score,[8],-0.205 (inactive)
same,composite z-score,[9],0.384
same,composite z-score,[10],-0.201
same,composite z-score,[11],1.14
same,z-score,[12],0.004 (inactive)
same,z-score,[13],-2.36 (inactive)
same,z-score,[14],-0.882 (inactive)
same,composite z-score,[15],1.16
same,z-score,[16],-0.529 (inactive)
same,composite z-score,[17],-0.0258
same,composite z-score,[18],0.31
same,composite z-score,[19],0.22
same,composite z-score,[20],-0.0485
COc1cccc([C@H]2Oc3ccc(OC)cc3C(=NOC[C@@H](O)[C@H]3O[C@@H]4OC(C)(C)O[C@@H]4[C@H]3O)[C@@H]2O)c1,composite z-score,[1],-0.117
same,composite z-score,[2],0.146
same,composite z-score,[3],-0.0533
same,composite z-score,[4],0.289
same,composite z-score,[5],0.533
same,composite z-score,[6],-0.242
same,composite z-score,[7],0.54
same,z-score,[8],5.07 (inactive)
same,composite z-score,[9],0.149
same,composite z-score,[10],-0.194
same,composite z-score,[11],0.775
same,z-score,[12],-0.797 (inactive)
same,z-score,[13],-2.21 (inactive)
same,z-score,[14],-1.62 (inactive)
same,composite z-score,[15],0.347
same,z-score,[16],0.932 (inactive)
same,composite z-score,[17],-0.0616
same,composite z-score,[18],0.449
same,composite z-score,[19],0.456
same,composite z-score,[20],0.0746
CCN1C(=O)[C@H]2[C@H]3[C@H](O)[C@H](O)CC(=NOC[C@H]4O[C@H](c5ccccc5)C=C[C@@H]4Oc4ccc(OC)cc4)[C@@H]3CC[C@H]2C1=O,composite z-score,[1],-0.0474
same,composite z-score,[2],0.174
same,composite z-score,[3],0.0338
same,composite z-score,[4],0.999
same,composite z-score,[5],0.887
same,composite z-score,[6],0.488
same,composite z-score,[7],0.953
same,z-score,[8],0.52 (inactive)
same,composite z-score,[9],0.0352
same,composite z-score,[10],0.351
same,composite z-score,[11],1.28
same,z-score,[12],-0.125 (inactive)
same,z-score,[13],-0.653 (inactive)
same,z-score,[14],-0.175 (inactive)
same,composite z-score,[15],0.996
same,z-score,[16],0.964 (inactive)
same,composite z-score,[17],-0.0271
same,composite z-score,[18],0.738
same,composite z-score,[19],1.11
same,composite z-score,[20],-0.0085
COC(=O)CC=C[C@H](C)[C@@H](OCc1cccc(Br)c1)[C@@H](C)[C@H](OC)C1CCCCC1,composite z-score,[1],-0.191
same,composite z-score,[2],0.451
same,composite z-score,[3],-0.245
same,composite z-score,[4],0.106
same,composite z-score,[5],-0.723
same,composite z-score,[6],0.419
same,composite z-score,[7],-0.3
same,z-score,[8],1.23 (inactive)
same,composite z-score,[9],-0.118
same,composite z-score,[10],0.0024
same,composite z-score,[11],-0.0514
same,z-score,[12],0.738 (inactive)
same,z-score,[13],-1.28 (inactive)
same,z-score,[14],0.99 (inactive)
same,composite z-score,[15],-0.412
same,z-score,[16],0.276 (inactive)
same,composite z-score,[17],-0.166
same,composite z-score,[18],0.32
same,composite z-score,[19],-1
same,composite z-score,[20],-0.237
